Data from PubChem BioAssay (NCATS).
Results filed as inconclusive are left out. Where a call stands in place of a potency, no number is given. A number with no mark means an inactive call. The source made the active and inactive calls. Calls follow the shape of the dose curve; as a rule, active = well fitted inhibition curve with a large enough effect; inconclusive = small, poorly fitted or top-dose-only effect; inactive = flat fitted curve, though single readings scatter.

Assays:
[1] = qHTS profiling for inhibitors of Plasmodium falciparum proliferation (AID 504749); also: nearly all actives have a fitted effect of over 60% in size; conditions: P. falciparum in erythrocytes, SYBR Green DNA, 72 h
Procedure, shortened: (§1)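 Infected RBCs, 0.3% parasitemia/2.5% Hct final; cpd 72 h, 37 C, 5% CO2; lysis buffer with saponin/triton/SYBR Green I, o/n RT dark; FI 485/535; norm. to artemisinin (0.29 uM) and DMSO.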

3D7 = experiment: as above; conditions: P. falciparum in erythrocytes, SYBR Green DNA, 72 h; series mostly up to 28.7 µM
Procedure, shortened: as §1

AA1029 = experiment: as above; conditions: P. falciparum in erythrocytes, SYBR Green DNA, 72 h; series mostly up to 28.7 µM
Procedure, shortened: as §1

AS120 = experiment: as above; conditions: P. falciparum in erythrocytes, SYBR Green DNA, 72 h; series mostly up to 28.7 µM
Procedure, shortened: as §1

ATS189 = experiment: as above; conditions: P. falciparum in erythrocytes, SYBR Green DNA, 72 h; series mostly up to 28.7 µM
Procedure, shortened: as §1

ATS95 = experiment: as above; conditions: P. falciparum in erythrocytes, SYBR Green DNA, 72 h; series mostly up to 28.7 µM
Procedure, shortened: as §1

C2A = experiment: as above; conditions: P. falciparum in erythrocytes, SYBR Green DNA, 72 h; series mostly up to 28.7 µM
Procedure, shortened: as §1

CP185 = experiment: as above; conditions: P. falciparum in erythrocytes, SYBR Green DNA, 72 h; series mostly up to 28.7 µM
Procedure, shortened: as §1

CP191 = experiment: as above; conditions: P. falciparum in erythrocytes, SYBR Green DNA, 72 h; series mostly up to 28.7 µM
Procedure, shortened: as §1

CP192 = experiment: as above; conditions: P. falciparum in erythrocytes, SYBR Green DNA, 72 h; series mostly up to 28.7 µM
Procedure, shortened: as §1

CP194 = experiment: as above; conditions: P. falciparum in erythrocytes, SYBR Green DNA, 72 h; series mostly up to 28.7 µM
Procedure, shortened: as §1

7G8 = experiment: as above; conditions: P. falciparum in erythrocytes, SYBR Green DNA, 72 h; series mostly up to 28.7 µM
Procedure, shortened: as §1

[2] = at 12.8 µM (top of the series), parasite line A
[3] = at 12.8 µM (top of the series), parasite line B
[4] = at 28.7 µM (top of the series), parasite line A
[5] = at 28.7 µM (top of the series), parasite line B
Potency is read from the fitted curve at half-maximal effect.

Structure (SMILES)	activity, negative = inhibition [1, 2] [%]	activity, negative = inhibition [1, 3] [%]	Potency (3D7)	Potency (AA1029)	Potency (AS120)	Potency (ATS189)	Potency (ATS95)	Potency (C2A)	Potency (CP185)	Potency (CP191)	Potency (CP192)	Potency (CP194)	activity, negative = inhibition [1, 4] [%]	activity, negative = inhibition [1, 5] [%]	Potency (7G8)	Potency ([1]; parasite line B)
C[C@H]1[C@H](NC(=O)/C(=N/OC(C)(C)C(=O)O)c2csc(N)n2)C(=O)N1S(=O)(=O)O (stereo in doubt)	1.65	14.2	inactive	inactive	inactive	inactive	inactive	inactive	inactive	inactive	inactive	inactive	–	–	–	–
COc1cc2c(cc1OC)C(=O)C(CC1CCN(Cc3ccccc3)CC1)C2 (configuration not stated)	–	–	inactive	–	inactive	–	inactive	–	–	8.91 µM (active)	inactive	inactive	-29.4	5.51	–	–
CCN(CCCc1ccccc1)CCCc1ccccc1	-8.39	-11	inactive	–	–	–	3.55 µM (active)	inactive	–	inactive	inactive	–	–	–	–	–
CCCCC1=NC2(CCCC2)C(=O)N1Cc1ccc(-c2ccccc2-c2nn[nH]n2)cc1	–	–	inactive	inactive	inactive	inactive	–	inactive	inactive	inactive	inactive	inactive	-0.908	-26.5	–	–
CNCCC(Oc1ccccc1C)c1ccccc1 (configuration not stated)	–	–	inactive	–	–	inactive	inactive	inactive	inactive	inactive	inactive	–	4.27	4.69	–	–
Oc1ccc(Cl)c2cccnc12	–	–	–	inactive	inactive	inactive	inactive	inactive	inactive	–	inactive	inactive	-27	–	–	–
CCN(CC)CCNC(=O)COc1ccc(Cl)cc1	–	–	inactive	–	12.6 µM (active)	–	–	inactive	–	inactive	inactive	–	–	–	–	–
CO/N=C1\CN(c2nc3c(cc2F)c(=O)c(C(=O)O)cn3C2CC2)CC1CN (configuration not stated)	–	–	10 µM (active)	7.94 µM (active)	–	–	–	–	–	8.91 µM (active)	–	–	–	–	7.94 µM (active)	–
Cc1ccc(O)c2ncccc12	–	–	–	inactive	–	inactive	inactive	inactive	inactive	inactive	inactive	–	–	-28.2	inactive	–
C[C@@H]1C(=O)NC2=Nc3cccc(Cl)c3CN21	–	–	inactive	inactive	inactive	inactive	inactive	inactive	inactive	inactive	inactive	inactive	–	-2.54	inactive	–
COc1cccc(CCc2ccccc2OCC(CN(C)C)OC(=O)CCC(=O)O)c1 (configuration not stated)	–	–	10 µM (active)	3.98 µM (active)	4.47 µM (active)	5.62 µM (active)	5.62 µM (active)	10 µM (active)	8.91 µM (active)	–	16.9 µM (active)	4.78 µM (active)	–	–	0.631 µM (active)	6.31 µM (active)
CN1CCC[C@@H]1c1cccnc1	–	–	inactive	inactive	inactive	inactive	inactive	inactive	inactive	inactive	inactive	inactive	3.02	–	inactive	–
O=C(Nc1ccc(Oc2ccc(Cl)cc2)c(Cl)c1)c1cc(I)cc(I)c1O	–	–	inactive	inactive	–	inactive	inactive	inactive	inactive	–	inactive	inactive	–	–	–	–
CC(C)NC[C@@H](O)COc1cccc2ccccc12	–	–	inactive	11.2 µM (active)	8.91 µM (active)	10 µM (active)	–	inactive	–	–	inactive	–	4.7	–	5.62 µM (active)	–
CN(C)C(=S)SC(=S)N(C)C	–	–	11.2 µM (active)	–	12.6 µM (active)	–	–	–	–	–	7.57 µM (active)	–	–	–	6.31 µM (active)	–
CCCCc1nc(Cl)c(CO)n1Cc1ccc(-c2ccccc2-c2nn[nH]n2)cc1	–	–	5.62 µM (active)	10 µM (active)	8.91 µM (active)	–	12.6 µM (active)	–	–	–	–	–	–	–	6.31 µM (active)	12.6 µM (active)
CC(C)COC(=O)c1ccc(N)cc1	–	–	inactive	inactive	inactive	inactive	inactive	inactive	inactive	inactive	inactive	inactive	–	-17.5	inactive	–
